Assay results from PubChem BioAssay.
Inconclusive results are not listed. Calls of active or inactive are those of the source. Unless noted, no rule for the calls is given here.

Columns and labels:
[1] = rapamycin-like changes in RPL19A-GFP expression – cell-based, S. cerevisiae, multiplex flow cytometry, primary screen (AID 1862; in the data active = percent of DMSO control GFP below about 86%;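 also: lower values mimic rapamycin by blocking the RPL19A rise seen in DMSO cells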); details: S. cerevisiae RPL19A-GFP strain, flow cytometry fluorescence, 3 h; at 10 µM; stronger effect = lower value
[2] = TOR pathway GLN3 branch reporter MEP2-GFP changes – S. cerevisiae, multiplex flow cytometry, primary screen (AID 1867;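 active = GFP response, as percent of the DMSO control, above the screen-wide mean plus 3 SD, about 139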;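 also: median GFP channel fluorescence of barcode-gated MEP2-GFP cells measured by flow cytometry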); details: S. cerevisiae MEP2-GFP strain, 3 h, at 10 µM, stronger effect = higher value
[3] = TOR pathway RTG branch CIT2 reporter changes – S. cerevisiae, GFP fusion, multiplex flow cytometry, primary screen (AID 1870;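 active = percent response above a set limit, the screen-wide mean plus 3 SD, cut at about 130% in these data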;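 also: barcoded CIT2-GFP strain pooled with four other GFP strains with rapamycin as positive control; median GFP fluorescence per well over plate mean of DMSO wells so 100% = DMSO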); details: S. cerevisiae CIT2-GFP expression, 3 h, at 10 µM, stronger effect = higher value
[4] = TOR pathway LAP4-GFP level changes – S. cerevisiae, multiplex flow cytometry, primary screen (AID 1873;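 active = GFP signal, as percent of the solvent control, above the screen mean plus 3 SD, about 149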); details: S. cerevisiae LAP4-GFP expression, 3 h, at 10 µM, stronger effect = higher value
[5] = yeast AGP1-GFP level changes, GLN3 branch – cell-based, multiplex flow cytometry, S. cerevisiae, primary screen (AID 1887;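 active = GFP signal above the screen-wide mean plus 3 SD, that is over about 124.5% of the solvent control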;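 also: AGP1-GFP fusion strain of S. cerevisiae within a five-strain barcoded multiplex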); details: 3 h, at 10 µM, stronger effect = higher value
[6] = reduced mouse 2C T cell binding to pMHC/ICAM-1 vesicles – MLPCN validation set, flow cytometry, LFA-1/ICAM-1 modulator project, pilot screen (AID 2523;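 active = response below a set limit, under 55% cells CD8-positive and vesicle-bound, and CD8 cells' 90th-percentile brightness under 279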;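 as to vesicle binding response: mean PE anti-B7-1 fluorescence of CD8+ cells relative to row control; 100% = QL9-loaded vesicles with DMSO vehicle in the same plate row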); details: 2C mouse CD8+ T cells, at 7 µM, stronger effect = lower value; double positive events: measured here: CD8+/vesicle+ event percentage
[7] = biological target: Integrin beta-1 (Homo sapiens) + Integrin alpha-4 (Homo sapiens) (UniProt P13612+P05556); experiment: alpha4beta1 integrin LIBS antibody binding reduction – U937 cells, HUTS-21 mAb, flow cytometry, validation set, VLA-4 allosteric modulator project, pilot screen (AID 2674;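 active = inhibition above 50%, about 3 SD of the validation set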;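 also: antibody binding induced by the VLA-4 ligand LDV present at three times its Kd; 0% = LDV ligand with antibody and no compound and 100% = antibody without LDV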); details: HUTS-21 LIBS mAb binding, at 6.7 µM, stronger effect = higher value
[8] = calorie-restriction mimetic ROS inhibitors, yeast – validation compound set, pilot screen (AID 2706;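 active = superoxide response below 65% of plate, a cut near 3 SD across the whole screen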;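 also: yeast exposed to compound for one week at 30 degrees C before staining; 100% = mean of all compound wells on the same plate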); details: S. cerevisiae aging, superoxide DHE fluorescence; at 10 µM; stronger effect = lower value
[9] = biological target: Beta-adrenergic receptor kinase 1 (Homo sapiens) (UniProt P25098); experiment: GRK2 binders displacing RNA aptamer, biochemical, validation, human GRK2, bead flow cytometry (AID 488806;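 active = aptamer binding inhibition above 30%, about 3 SD of noise from non-fluorescent compounds; inactive = inhibition at or below 30%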); details: bead-bound GRK2, FAM-aptamer displacement, at 10 µM, stronger effect = higher value
[10] = biological target: Beta-2 adrenergic receptor (Homo sapiens) (UniProt P07550); experiment: agonist-induced loss of surface beta2AR – cell-based, FAP fluorogen, flow cytometry, validation set, pilot screen (AID 504459;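 active = percent response above 42, roughly 3 SD of non-fluorescent test compounds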;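 also: agonist-driven loss of surface beta2AR via internalization measured by FAP dye flow cytometry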); details: Am2.2-beta2AR cells, at 10 µM, stronger effect = higher value
[11] = biological target: AP-2 complex subunit beta (Homo sapiens) (UniProt P63010); experiment: beta-arrestin/AP2 interaction blockers – biochemical, validation set, GST-AP2 beads, flow cytometry, pilot screen (AID 504541;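 active = inhibition above 54%, about 3 SD of non-fluorescent compounds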;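 also: AP2 carries R879A mutation and is captured from E. coli lysate; bead-bound FITC arrestin peptide fluorescence measuring arrestin peptide binding to AP2; 0% = DMSO wells and 100% = excess unlabeled arrestin peptide control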); details: FITC arrestin peptide, at 10 µM, stronger effect = higher value
[12] = cytosolic pH regulators acting via V-ATPase – S. cerevisiae, pHLuorin, HTS validation (AID 504600; in the data active = response above about 15%;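 also: plate controls were DMSO for no effect and reference compound for full effect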); details: V-ATPase proton transport, at 10 µM, stronger effect = higher value
[13] = test system: anti-desmoglein-3 scFv antibody binding to human DSG3; experiment: blockers of pathogenic pemphigus antibody–desmoglein-3 binding – biochemical, validation compound set, bead-based, flow cytometry, pilot screen (AID 588368;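 active = binding below the plate cutoff, the plate median minus 3 SD, with a reading above zero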;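 also: signal is the median channel fluorescence of bead-bound GFP antibody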); details: Protein G beads, DSG3-Fc, scFv-GFP binding, at 10 µM, stronger effect = lower value
[14] = test system: Botulinum neurotoxin type F light chain protease (Clostridium botulinum); experiment: Clostridium botulinum type F light chain protease inhibitors, microsphere substrate cleavage, validation (AID 588459); details: multiplex microsphere protease substrate cleavage assay, flow cytometry; at 10 µM; stronger effect = higher value
[15] = biological target: Botulinum neurotoxin type A (Clostridium botulinum) (UniProt P0DPI0); experiment: BoNT/A light chain protease inhibitors, biochemical, multiplex microsphere flow cytometry, validation set (AID 588460); details: at 10 µM, stronger effect = higher value
[16] = biological target: Lethal factor (Bacillus anthracis) (UniProt P15917); experiment: Bacillus anthracis lethal factor inhibition, microsphere flow cytometry protease assay, validation at 10 µM (AID 588461); details: multiplex microsphere protease cleavage assay, stronger effect = higher value
[17] = Nile Red efflux blockade in pump-expressing yeast – validation compound set, multiplex, phenotypic, pilot screen (AID 588506;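 active = efflux inhibition above 0.42, the validation set average plus 4 SD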;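 also: Nile Red retained in cells so higher fluorescence means more efflux inhibition; 0 = negative control wells and 1 = enniatin B 25 µM full block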); details: S. cerevisiae pump-expressing triplex, Nile Red efflux flow cytometry; at 10 µM; stronger effect = higher value
[18] = biological target: ATP-binding cassette sub-family B member 6 (Homo sapiens) (UniProt Q9NP58); experiment: blockers of ABCB6-driven porphyrin uptake – K562-ABCB6 cells, flow cytometry, validation set, pilot screen (AID 588550;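 active = inhibition above the screen-wide mean plus 3 SD, about 51%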;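 also: 0% = DMSO wells and 100% = benzethonium chloride 70 µM positive control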); details: K562-ABCB6 porphyrin accumulation, 1 h, at 10 µM, stronger effect = higher value
[19] = AML differentiation inducers, ER-HoxA9 marrow cells – cell-based, GFP/MAC1 double positive, flow cytometry, validation set, primary screen (AID 588685;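 active = differentiation response of at least 50%, scaled between solvent and reference control, from cells with both markers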;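 also: compound exposure lasts four days before antibody staining and flow analysis; 0% = DMSO wells and 100% = 5 µM fulvestrant positive control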); details: stronger effect = higher value

Sequence of Lethal factor (Bacillus anthracis) (P15917 whole entry, looked up): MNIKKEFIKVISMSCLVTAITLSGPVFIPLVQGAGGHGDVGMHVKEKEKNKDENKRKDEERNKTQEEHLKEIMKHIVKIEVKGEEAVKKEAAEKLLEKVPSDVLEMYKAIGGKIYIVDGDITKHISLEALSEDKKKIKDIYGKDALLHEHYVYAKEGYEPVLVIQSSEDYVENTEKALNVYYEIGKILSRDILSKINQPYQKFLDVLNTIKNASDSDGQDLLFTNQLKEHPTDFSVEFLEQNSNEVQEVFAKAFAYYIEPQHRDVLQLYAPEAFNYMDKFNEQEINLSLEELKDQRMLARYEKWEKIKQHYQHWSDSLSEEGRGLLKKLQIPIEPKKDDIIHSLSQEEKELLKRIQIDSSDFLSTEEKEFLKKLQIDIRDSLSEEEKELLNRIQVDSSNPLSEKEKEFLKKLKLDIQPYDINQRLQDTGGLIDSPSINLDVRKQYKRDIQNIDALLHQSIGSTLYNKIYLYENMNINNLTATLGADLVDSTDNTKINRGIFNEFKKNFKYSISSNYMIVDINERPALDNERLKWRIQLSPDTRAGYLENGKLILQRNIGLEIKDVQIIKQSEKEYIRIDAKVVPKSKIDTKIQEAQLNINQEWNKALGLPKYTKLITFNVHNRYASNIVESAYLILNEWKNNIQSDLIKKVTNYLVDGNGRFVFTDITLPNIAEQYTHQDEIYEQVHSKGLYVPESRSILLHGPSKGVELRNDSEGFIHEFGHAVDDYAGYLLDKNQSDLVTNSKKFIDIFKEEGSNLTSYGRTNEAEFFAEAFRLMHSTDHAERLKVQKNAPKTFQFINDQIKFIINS
Sequence of AP-2 complex subunit beta (Homo sapiens) (P63010 whole entry, looked up, one chain of several): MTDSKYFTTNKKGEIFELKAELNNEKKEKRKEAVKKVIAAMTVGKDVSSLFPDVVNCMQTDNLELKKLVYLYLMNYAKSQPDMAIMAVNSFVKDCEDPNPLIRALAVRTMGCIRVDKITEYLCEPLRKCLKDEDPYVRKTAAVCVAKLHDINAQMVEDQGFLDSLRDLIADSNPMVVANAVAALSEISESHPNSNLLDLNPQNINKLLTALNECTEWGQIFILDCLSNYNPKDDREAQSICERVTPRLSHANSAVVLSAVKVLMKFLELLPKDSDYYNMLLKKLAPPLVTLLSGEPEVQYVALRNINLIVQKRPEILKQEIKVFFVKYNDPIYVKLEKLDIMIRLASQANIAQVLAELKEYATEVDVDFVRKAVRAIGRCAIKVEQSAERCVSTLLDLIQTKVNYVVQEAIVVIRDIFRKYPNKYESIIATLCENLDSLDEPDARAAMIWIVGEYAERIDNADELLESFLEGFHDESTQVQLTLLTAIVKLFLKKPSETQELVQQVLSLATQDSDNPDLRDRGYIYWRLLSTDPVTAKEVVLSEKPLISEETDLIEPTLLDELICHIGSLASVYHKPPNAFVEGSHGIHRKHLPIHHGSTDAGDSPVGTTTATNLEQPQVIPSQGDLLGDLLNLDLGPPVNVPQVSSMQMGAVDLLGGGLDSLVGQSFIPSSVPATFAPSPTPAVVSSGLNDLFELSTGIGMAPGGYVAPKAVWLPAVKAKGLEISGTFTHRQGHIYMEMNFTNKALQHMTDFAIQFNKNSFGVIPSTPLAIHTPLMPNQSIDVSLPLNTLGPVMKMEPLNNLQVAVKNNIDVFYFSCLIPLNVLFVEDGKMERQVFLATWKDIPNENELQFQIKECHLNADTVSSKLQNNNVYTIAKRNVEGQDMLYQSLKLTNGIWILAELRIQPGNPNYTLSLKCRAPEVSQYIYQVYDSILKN
Sequence of ATP-binding cassette sub-family B member 6 (Homo sapiens) (Q9NP58 whole entry, looked up): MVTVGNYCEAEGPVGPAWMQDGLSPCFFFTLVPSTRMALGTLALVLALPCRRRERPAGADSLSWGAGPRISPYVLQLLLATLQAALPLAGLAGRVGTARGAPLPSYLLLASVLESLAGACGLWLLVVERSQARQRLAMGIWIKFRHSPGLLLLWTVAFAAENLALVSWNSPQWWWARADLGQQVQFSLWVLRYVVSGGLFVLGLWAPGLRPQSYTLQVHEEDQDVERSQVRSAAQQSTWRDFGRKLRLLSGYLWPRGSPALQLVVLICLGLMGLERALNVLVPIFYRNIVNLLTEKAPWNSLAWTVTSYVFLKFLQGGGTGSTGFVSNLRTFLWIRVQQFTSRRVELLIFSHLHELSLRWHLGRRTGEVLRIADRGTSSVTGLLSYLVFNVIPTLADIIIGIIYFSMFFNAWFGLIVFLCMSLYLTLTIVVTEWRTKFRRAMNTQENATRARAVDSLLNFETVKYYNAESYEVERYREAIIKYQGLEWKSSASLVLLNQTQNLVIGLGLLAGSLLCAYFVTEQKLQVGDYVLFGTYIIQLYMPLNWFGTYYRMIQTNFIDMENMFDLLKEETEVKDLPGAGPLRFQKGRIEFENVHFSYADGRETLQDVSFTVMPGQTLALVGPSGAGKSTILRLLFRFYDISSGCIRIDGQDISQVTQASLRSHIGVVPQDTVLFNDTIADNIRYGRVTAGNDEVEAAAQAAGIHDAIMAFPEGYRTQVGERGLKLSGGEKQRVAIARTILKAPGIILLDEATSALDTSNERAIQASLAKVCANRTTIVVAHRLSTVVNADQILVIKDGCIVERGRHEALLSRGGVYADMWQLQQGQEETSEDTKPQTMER
Sequence of Beta-adrenergic receptor kinase 1 (Homo sapiens) (P25098 whole entry, looked up): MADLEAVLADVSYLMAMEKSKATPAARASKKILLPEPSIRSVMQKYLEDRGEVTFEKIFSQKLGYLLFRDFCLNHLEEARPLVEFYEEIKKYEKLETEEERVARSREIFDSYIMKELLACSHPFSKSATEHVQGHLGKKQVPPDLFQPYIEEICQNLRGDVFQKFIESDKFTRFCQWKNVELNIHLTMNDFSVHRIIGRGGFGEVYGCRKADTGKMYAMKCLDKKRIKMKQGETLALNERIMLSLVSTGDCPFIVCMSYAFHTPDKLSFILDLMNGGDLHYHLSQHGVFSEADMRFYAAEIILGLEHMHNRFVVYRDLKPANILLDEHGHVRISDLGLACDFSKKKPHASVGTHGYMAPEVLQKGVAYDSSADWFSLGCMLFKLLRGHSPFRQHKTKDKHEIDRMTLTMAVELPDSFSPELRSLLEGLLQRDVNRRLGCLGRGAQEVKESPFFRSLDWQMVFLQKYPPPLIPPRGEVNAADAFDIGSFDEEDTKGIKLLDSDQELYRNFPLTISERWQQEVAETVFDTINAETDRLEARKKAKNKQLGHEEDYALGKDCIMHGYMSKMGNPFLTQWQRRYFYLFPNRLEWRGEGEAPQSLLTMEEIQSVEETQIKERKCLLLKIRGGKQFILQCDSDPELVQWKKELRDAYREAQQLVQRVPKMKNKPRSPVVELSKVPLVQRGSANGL
Sequence of Botulinum neurotoxin type A (Clostridium botulinum) (P0DPI0 whole entry, looked up): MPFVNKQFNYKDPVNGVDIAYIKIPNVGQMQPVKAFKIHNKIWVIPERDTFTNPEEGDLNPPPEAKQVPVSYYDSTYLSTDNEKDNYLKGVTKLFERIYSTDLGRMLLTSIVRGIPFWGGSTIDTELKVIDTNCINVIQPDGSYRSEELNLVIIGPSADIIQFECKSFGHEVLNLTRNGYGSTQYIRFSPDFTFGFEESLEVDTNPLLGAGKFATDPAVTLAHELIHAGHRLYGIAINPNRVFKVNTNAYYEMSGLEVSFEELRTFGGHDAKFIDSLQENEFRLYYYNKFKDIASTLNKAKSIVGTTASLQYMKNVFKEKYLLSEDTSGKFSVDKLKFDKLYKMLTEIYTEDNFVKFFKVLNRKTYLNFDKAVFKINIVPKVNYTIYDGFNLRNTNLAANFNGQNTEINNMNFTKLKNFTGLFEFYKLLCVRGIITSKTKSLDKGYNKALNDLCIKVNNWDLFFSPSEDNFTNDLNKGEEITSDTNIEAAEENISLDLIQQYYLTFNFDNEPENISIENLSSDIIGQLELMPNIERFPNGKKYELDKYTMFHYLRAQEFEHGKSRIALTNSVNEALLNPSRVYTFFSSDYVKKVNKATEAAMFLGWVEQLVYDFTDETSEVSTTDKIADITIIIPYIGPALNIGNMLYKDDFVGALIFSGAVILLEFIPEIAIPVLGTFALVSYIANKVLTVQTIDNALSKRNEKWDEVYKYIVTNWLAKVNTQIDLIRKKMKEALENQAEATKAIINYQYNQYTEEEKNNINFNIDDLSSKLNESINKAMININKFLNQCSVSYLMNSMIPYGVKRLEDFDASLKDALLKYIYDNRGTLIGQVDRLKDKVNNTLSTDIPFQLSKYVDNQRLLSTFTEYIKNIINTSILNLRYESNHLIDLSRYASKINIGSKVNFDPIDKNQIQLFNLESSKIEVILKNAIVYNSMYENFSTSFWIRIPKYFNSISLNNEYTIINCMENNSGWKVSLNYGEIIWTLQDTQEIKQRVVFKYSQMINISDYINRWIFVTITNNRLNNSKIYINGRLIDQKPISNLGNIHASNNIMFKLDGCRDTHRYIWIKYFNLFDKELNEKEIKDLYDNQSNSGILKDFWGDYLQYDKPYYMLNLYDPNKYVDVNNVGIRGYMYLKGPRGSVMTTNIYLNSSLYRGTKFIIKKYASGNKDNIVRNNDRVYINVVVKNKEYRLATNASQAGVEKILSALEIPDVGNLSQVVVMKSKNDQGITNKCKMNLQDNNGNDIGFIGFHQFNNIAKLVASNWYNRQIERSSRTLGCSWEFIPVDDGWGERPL
Sequence of Beta-2 adrenergic receptor (Homo sapiens) (P07550 whole entry, looked up): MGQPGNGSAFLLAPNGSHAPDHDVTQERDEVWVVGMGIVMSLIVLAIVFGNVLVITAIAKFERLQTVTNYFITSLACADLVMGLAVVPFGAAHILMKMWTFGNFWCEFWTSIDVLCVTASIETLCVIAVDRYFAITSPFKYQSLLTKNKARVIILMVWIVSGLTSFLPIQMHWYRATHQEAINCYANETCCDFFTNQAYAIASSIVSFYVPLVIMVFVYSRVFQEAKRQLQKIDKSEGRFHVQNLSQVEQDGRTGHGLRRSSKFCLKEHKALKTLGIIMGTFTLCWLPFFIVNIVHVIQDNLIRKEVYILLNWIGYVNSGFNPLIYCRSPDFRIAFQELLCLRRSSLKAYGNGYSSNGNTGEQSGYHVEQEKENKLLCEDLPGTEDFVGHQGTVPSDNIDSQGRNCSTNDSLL

## OC(c1ccccc1)(c1ccccc1)C1CCNCC1
[1]
  percent of DMSO control GFP: 99.4% (inactive)
[2]
  GFP response vs DMSO: 110% (inactive)
[3]
  percent response of DMSO control: 104% (inactive)
[4]
  GFP response vs DMSO: 85.3% (inactive)
[5]
  GFP response, % of DMSO: 103% (inactive)
[6]
  double positive events: 73.3%
  vesicle binding response: 322% (inactive)
[7]
  inhibition: -5.18% (inactive)
[8]
  superoxide response (% of plate): 94.6% (inactive)
[9]
  aptamer binding inhibition: 12% (inactive)
[10]
  response: 6.3% (inactive)
[11]
  inhibition: 2.73% (inactive)
[12]
  response: 10.3% (inactive)
[13]
  binding (% of control): 106% (inactive)
[14]
  inhibition: 4.1% (inactive)
[15]
  inhibition: 1.1% (inactive)
[16]
  inhibition: 4.1% (inactive)
[17]
  efflux inhibition (fraction of control): 0.05 (inactive)
[18]
  inhibition: 12% (inactive)
[19]
  differentiation response: 2.46% (inactive)

## CCCC[N+]1(C)[C@@H]2CC(OC(=O)[C@H](CO)c3ccccc3)C[C@H]1[C@@H]1O[C@@H]12 (some centres undefined)
[1]
  percent of DMSO control GFP: 107% (inactive)
[2]
  GFP response vs DMSO: 109% (inactive)
[3]
  percent response of DMSO control: 106% (inactive)
[4]
  GFP response vs DMSO: 112% (inactive)
[5]
  GFP response, % of DMSO: 111% (inactive)
[6]
  double positive events: 59.9%
  vesicle binding response: 150% (inactive)
[7]
  inhibition: -15.8% (inactive)
[8]
  superoxide response (% of plate): 97.4% (inactive)
[9]
  aptamer binding inhibition: 4% (inactive)
[10]
  response: -2.08% (inactive)
[11]
  inhibition: 0.96% (inactive)
[12]
  response: -3.56% (inactive)
[13]
  binding (% of control): 96.4% (inactive)
[14]
  inhibition: 1.1% (inactive)
[15]
  inhibition: 0.2% (inactive)
[16]
  inhibition: -5.3% (inactive)
[17]
  efflux inhibition (fraction of control): 0.3 (inactive)
[18]
  inhibition: 28% (inactive)
[19]
  differentiation response: 13% (inactive)

## C=C1[C@@H](C)[C@H]2[C@H](Cc3ccccc3)NC(=O)[C@]23OC(=O)/C=C/[C@H](O)CCC[C@@H](C)C/C=C/[C@H]3[C@@H]1O
[1]
  percent of DMSO control GFP: 106% (inactive)
[2]
  GFP response vs DMSO: 102% (inactive)
[3]
  percent response of DMSO control: 106% (inactive)
[4]
  GFP response vs DMSO: 114% (inactive)
[5]
  GFP response, % of DMSO: 119% (inactive)
[6]
  double positive events: 62.1%
  vesicle binding response: 205% (inactive)
[7]
  inhibition: -2.82% (inactive)
[8]
  superoxide response (% of plate): 102% (inactive)
[9]
  aptamer binding inhibition: 4% (inactive)
[10]
  response: 36.2% (inactive)
[11]
  inhibition: -4.43% (inactive)
[12]
  response: 0.39% (inactive)
[13]
  binding (% of control): 102% (inactive)
[14]
  inhibition: 2% (inactive)
[15]
  inhibition: 0.4% (inactive)
[16]
  inhibition: -2.5% (inactive)
[17]
  efflux inhibition (fraction of control): -0.21 (inactive)
[18]
  inhibition: 7% (inactive)
[19]
  differentiation response: -4% (inactive)

## O=c1[nH]c2ccccc2n1C1CCN(CCCC(c2ccc(F)cc2)c2ccc(F)cc2)CC1
[1]
  percent of DMSO control GFP: 97.1% (inactive)
[2]
  GFP response vs DMSO: 107% (inactive)
[3]
  percent response of DMSO control: 103% (inactive)
[4]
  GFP response vs DMSO: 130% (inactive)
[5]
  GFP response, % of DMSO: 120% (inactive)
[6]
  double positive events: 56.5%
  vesicle binding response: 184% (inactive)
[7]
  inhibition: 41.5% (inactive)
[8]
  superoxide response (% of plate): 88.4% (inactive)
[9]
  aptamer binding inhibition: -13% (inactive)
[10]
  response: 67.3% (active)
[11]
  inhibition: -9.19% (inactive)
[12]
  response: 73.1% (active)
[13]
  binding (% of control): 114% (inactive)
[14]
  inhibition: -2.3% (inactive)
[15]
  inhibition: -1.7% (inactive)
[16]
  inhibition: -3% (inactive)
[17]
  efflux inhibition (fraction of control): 0.12 (inactive)
[18]
  inhibition: 6% (inactive)
[19]
  differentiation response: 13.7% (inactive)

## C[C@H]1CCC/C=C/C2C[C@H](O)CC2[C@H](O)/C=C/C(=O)O1 (some centres undefined)
[1]
  percent of DMSO control GFP: 106% (inactive)
[2]
  GFP response vs DMSO: 111% (inactive)
[3]
  percent response of DMSO control: 99.7% (inactive)
[4]
  GFP response vs DMSO: 100% (inactive)
[5]
  GFP response, % of DMSO: 102% (inactive)
[6]
  double positive events: 62.5%
  vesicle binding response: 166% (inactive)
[7]
  inhibition: 0.25% (inactive)
[8]
  superoxide response (% of plate): 92.8% (inactive)
[9]
  aptamer binding inhibition: 1% (inactive)
[10]
  response: 28.3% (inactive)
[12]
  response: -4.42% (inactive)
[13]
  binding (% of control): 85.8% (inactive)
[14]
  inhibition: 4% (inactive)
[15]
  inhibition: -0.8% (inactive)
[16]
  inhibition: 2.7% (inactive)
[17]
  efflux inhibition (fraction of control): 0.31 (inactive)
[18]
  inhibition: 17% (inactive)
[19]
  differentiation response: 32% (inactive)
